These compounds were tested on MELK. Conditions: concentration: 1 μM,replicates: in singlicate; n = 1.
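Note: KINOMEscan kinase panel screen.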

| Structure (SMILES) | %Inh [%] |
| --- | --- |
| CCN(CC)CCOc1ccc(Nc2ncc3cc(-c4c(Cl)cccc4Cl)c(=O)n(C)c3n2)cc1 [SB-601273] | 62 |
| CNC(=O)c1ccccc1Sc1ccc2c(/C=C/c3ccccn3)n[nH]c2c1 | 0 |
| C[C@@H](Oc1cc(-c2cnn(C3CCNCC3)c2)cnc1N)c1c(Cl)ccc(F)c1Cl | 7 |
| C[C@@H]1CCN(C(=O)CC#N)C[C@@H]1N(C)c1ncnc2[nH]ccc12 | 23 |
| Cl.Cl.NC[C@H](CC1CCCCC1)NC(=O)c1cc(Br)c(-c2ccnc3[nH]ccc23)s1 [GSK1581427] | 76 |
| C=CC(=O)Nc1cc2c(Nc3ccc(F)c(Cl)c3)ncnc2cc1OCCCN1CCOCC1 [GW781483] | 28 |
| COc1ccc(C[C@@H](CN)NC(=O)c2cc(Br)c(-c3ccnc4[nH]ccc34)s2)cc1.Cl.Cl [GSK1389063] | 100 |
| Cc1cc(C(=O)Nc2ccc(Oc3ccc4nc(NC(=O)C5CC5)cn4n3)cc2)nn1-c1ccccc1 | 8 |
| CCN(CC)CCCCNc1ncc2cc(-c3c(Cl)cccc3Cl)c(NC(=O)NC(C)(C)C)nc2n1 | 19 |
| CN(C)CC(O)COc1ccc(Nc2nccc(-c3cnn4nc(N5CCOCC5)ccc34)n2)cc1 (stereo not drawn) [GW767488] | 65 |
| Cc1ccc(-n2nc(C(C)(C)C)cc2NC(=O)Nc2ccc(OCCN3CCOCC3)c3ccccc23)cc1 [GW839464] | 7 |
| CC(C)N1C(=O)Cc2cc(Nc3ncc(C(F)(F)F)c(NCc4cccc(S(C)(=O)=O)c4)n3)ccc21 | 0 |
| C[C@H]1Oc2cc(cnc2N)-c2c(nn(C)c2C#N)CN(C)C(=O)c2ccc(F)cc21 | 30 |
| CN(C)CCOc1ccc(-c2cc(-c3c[nH]nc3-c3ccccn3)ccn2)cc1 [GW835314] | 11 |
| Cl.Cl.NC[C@H](Cc1ccc(C(F)(F)F)cc1)NC(=O)c1cc(Br)c(-c2ccnc3[nH]ccc23)s1 [GSK1487252] | 76 |
| CCn1c(-c2nonc2N)nc2c(C#CC(C)(C)O)nc(OCCN)cc21.Cl.Cl [GSK902056] | 0 |
| Cl.Cl.Nc1nc(-c2ccc3c(N)n[nH]c3c2)cc(N2CCCC(NC(=O)c3ccccc3)C2)n1 (stereo not drawn) [GSK2286775] | 0 |
| Nc1nc(Nc2ccccc2)cc(-c2ccc3c(N)n[nH]c3c2)n1 [GSK2225749] | 58 |
| O=C(NCCNc1ccnc(NCc2ccc(F)cc2)n1)c1cc2ccccc2s1 [GSK1379944] | 0 |
| CC(C)Nc1cc(-c2ccc3c(N)n[nH]c3c2)nc(N)n1 [GSK2221681] | 38 |
| Cl.Oc1cc(-c2nc(-c3ccccc3)[nH]c2-c2ccncc2)ccc1Cl [SB-386023] | 23 |
| Cc1n[nH]c2ccc(-c3cc(OC[C@@H](N)Cc4ccccc4)cnc3-c3ccoc3)cc12.O=C(O)C(F)(F)F.O=C(O)C(F)(F)F [GSK507358] | 30 |
| Cc1ccc2c(-c3ccncc3)c(-c3ccc(F)cc3)nn2c1.Cl [GW461484] | 14 |
| Cc1occc1-c1nc(N)c(OC[C@@H](N)Cc2c[nH]c3ccccc23)cc1-c1cc2c(C)n[nH]c2cn1 [GSK1660450] | 35 |
| NC(=O)c1cc(-c2ccccc2)cc2c(C3CCNCC3)c[nH]c12 [GSK301362] | 0 |
| Cc1cc2cn[nH]c2cc1-c1cccc2c(N)c(C(N)=O)nnc12 | 5 |
| O=C(NCCCN1CCOC1=O)c1cnc(NCc2cc(Cl)ccc2Cl)nc1NC1CCCC1 | 20 |
